About 79,000 compounds went through this panel and 15% of them were active in at least one assay; those are over-represented in the sample as a whole. Values without a mark were called inactive. Active and inactive are the calls of the source. No stated cut-off is given here; in the data, active means growth inhibition above about 70%; inactive means the rest.

The nature of the first experiment: NCI Yeast Anticancer Drug Screen. Data for the mgt1 strain (AID 153). The note with it: S. cerevisiae mgt1 mutant growth inhibition; at 3.7 µM; hits give high values. The procedure, abridged: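 Strain: mgt1 yeast, one of a set carrying defined DNA damage repair or cell cycle control alterations. Compound-treated growth compared with vehicle.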
Turning to `O=[N+]([O-])c1cc[n+]([O-])cc1`, the growth inhibition is -4%.

Turning to `CC1(C)CC(=O)C(/C=N/c2nc(-c3ccccc3)cs2)=C(O)C1`, the growth inhibition is -2%.

`Nc1nc(N)c2nc(CNc3ccc(C(=O)NC(CCC(=O)O)C(=O)O)cc3F)cnc2n1` (stereo unspecified): the growth inhibition is 16%.

Take `COC(=O)CC1(O)C(/C=C/c2ccccc2)C(C(=O)OC)C(=O)C(C(=O)OC)C1C(=O)OC` (stereo unspecified): the growth inhibition is -3%.

As for `CC(C)(C)c1ccc(NS(=O)(=O)c2ccc(N)cc2)cc1`, the growth inhibition is -1%.

`CCN(CC)CCNc1ccc([N+](=O)[O-])c2nc3ccccc3c(N)c12`: the growth inhibition was -18%.

Regarding `CCCCN(CCCC)C(=O)/C=C/c1ccccc1`, the growth inhibition was -9%.

For `O=c1[nH]c(-c2ccccc2)nc2c1sc1nc3ccccc3n12`, the growth inhibition is -18%.

In the case of `O=[N+]([O-])c1ccc2c(c1)/C(=N/N=C1c3ccccc3Cc3ccccc31)c1cc([N+](=O)[O-])cc([N+](=O)[O-])c1-2`, the growth inhibition was 74% (active).

Take `CC(C)C(C)/C=C\C(C)C1CCC2C3=CC=C4CC(O)CCC4(C)C3CCC21C` (stereo unspecified): the growth inhibition is 3%.

As to `O=C1Nc2ccc(Br)cc2C1=Nc1ccc2c(c1)OCO2`, the growth inhibition is -32%.

`CCCCOCn1c(=O)[nH]c(=O)c2cc(Br)ccc21`: the growth inhibition was -36%.

With `Cc1ccc(S/C(=C\C(=O)O)c2ccccc2)cc1`, the growth inhibition was -5%.

Take `O=[N+]([O-])/C=C/c1cc(Cl)c(/C=C/[N+](=O)[O-])cc1Cl`: the growth inhibition is 48%.

Regarding `Cc1cc(S(=O)(=O)Nc2nnc3cnc4ccccc4n23)c(S)cc1Cl`, the growth inhibition is -2%.

In the case of `O=C(/C=C/c1cc(Cl)cc(Cl)c1O)c1cccc(O)c1`, the growth inhibition was 25%.

As for `NC1CCCCC1N.Nc1c(N=Nc2ccc(-c3ccc(N=Nc4cc(S(=O)(=O)[O-])c5ccccc5c4N)cc3)cc2)cc(S(=O)(=O)[O-])c2ccccc12.[OH3+].[OH3+].[Pt+4]`, the growth inhibition is 12%.

In the case of `COC(=O)CCC(NC(=S)N/N=C(\C)c1ccccn1)C(=O)OC` (stereo unspecified), the growth inhibition was 6%.

Take `NC(=O)C(=O)NNc1ccccc1`: the growth inhibition is 10%.

In the case of `COc1cc(C2SCC(=O)N2c2ccc(-c3ccc(-n4c(-c5ccccc5)nc5ccccc5c4=O)cc3)cc2)ccc1O` (stereo unspecified), the growth inhibition was 1%.

Take `COc1ccc(/C=C/c2sc3ccccc3[n+]2CCCCI)cc1OC`: the growth inhibition is -1%.

Turning to `Cc1c(C(C)C)cc(OCCO)cc1C(C)C`, the growth inhibition was -11%.

In the case of `Cc1cc(NCCCCCCCCNc2cc(C)nc3cc(N)ccc23)c2ccc(N)cc2n1`, the growth inhibition was -79%.

In the case of `C=C(Cl)COC(=O)Nc1cccc(Cl)c1`, the growth inhibition is -6%.

In the case of `CC(=O)OC1CC2C(C)(C)C(=O)C=C[C@]2(C)C2CCC3(C)C(=CCC3[C@H](CO)C[C@H](O)C(=O)C(C)(C)O)[C@]12C` (stereo partly specified), the growth inhibition was -34%.

As for `COc1ccc(/C=C/C(=O)c2ccccc2)cc1OC`, the growth inhibition is -30%.

On to `COc1c(O)c(C=O)c(Br)c(C=O)c1O`, for which the growth inhibition was 0%.

On to `O=[N+]([O-])c1cc(Cl)cnc1Br`, for which the growth inhibition was 1%.

Regarding `Cc1ccc2c(c1)C1(SC(C)C(=O)N1c1ccc(Cl)cc1)C(=O)N2` (stereo unspecified), the growth inhibition was -6%.

In the case of `COc1cc(CSc2ccc(O)cc2)cc(O)c1O`, the growth inhibition was -3%.

As for `Cc1ccc2c3ccc4c(c3n(C)c2c1)C(=O)C=CC4=O`, the growth inhibition was 11%.

With `O=C(Nc1ccc(Cl)cc1)Nc1nnc2nc(C(C(=O)c3cccc([N+](=O)[O-])c3Cl)c3nc4nnc(NC(=O)Nc5ccc(Cl)cc5)n4[nH]c3=O)c(=O)[nH]n12`, the growth inhibition was 1%.

As to `O=C(O)C1CC(c2ccccc2)=NN1c1ccccc1` (stereo unspecified), the growth inhibition was -56%.

Regarding `CCCCc1ccc(-n2c(C)c(COC(=O)NC)c(COC(=O)NC)c2C)cc1`, the growth inhibition is -41%.

Consider `CCC(=O)c1cc(C(=O)C(=S)SC)cc(C(=O)C(=S)SC)c1`, for which the growth inhibition is 51%.

As for `CCn1c(O)c(C=Nc2ccccc2)s/c1=N/Nc1nc(-c2ccccc2)cs1`, the growth inhibition is 10%.

As to `Cc1ccccc1N=C(NO)c1ccccc1`, the growth inhibition is -4%.

On to `Cc1nc2ccccc2nc1NNc1ccccc1`, for which the growth inhibition was 3%.

Staying with this experiment, now noted: S. cerevisiae mgt1 mutant growth inhibition; at 11.0 µM; hits give high values.
Consider `O=[N+]([O-])c1cc[n+]([O-])cc1`, for which the growth inhibition was -3%.

Turning to `CC1(C)CC(=O)C(/C=N/c2nc(-c3ccccc3)cs2)=C(O)C1`, the growth inhibition was 5%.

For `Nc1nc(N)c2nc(CNc3ccc(C(=O)NC(CCC(=O)O)C(=O)O)cc3F)cnc2n1` (stereo unspecified), the growth inhibition was 15%.

Regarding `COC(=O)CC1(O)C(/C=C/c2ccccc2)C(C(=O)OC)C(=O)C(C(=O)OC)C1C(=O)OC` (stereo unspecified), the growth inhibition was -3%.

As for `CC(C)(C)c1ccc(NS(=O)(=O)c2ccc(N)cc2)cc1`, the growth inhibition was 1%.

With `CCN(CC)CCNc1ccc([N+](=O)[O-])c2nc3ccccc3c(N)c12`, the growth inhibition is -20%.

Take `CCCCN(CCCC)C(=O)/C=C/c1ccccc1`: the growth inhibition is -5%.

As for `O=c1[nH]c(-c2ccccc2)nc2c1sc1nc3ccccc3n12`, the growth inhibition was -17%.

In the case of `O=[N+]([O-])c1ccc2c(c1)/C(=N/N=C1c3ccccc3Cc3ccccc31)c1cc([N+](=O)[O-])cc([N+](=O)[O-])c1-2`, the growth inhibition is 99% (active).

For the compound `CC(C)C(C)/C=C\C(C)C1CCC2C3=CC=C4CC(O)CCC4(C)C3CCC21C` (stereo unspecified), the growth inhibition was -1%.

`O=C1Nc2ccc(Br)cc2C1=Nc1ccc2c(c1)OCO2`: the growth inhibition is -15%.

For the compound `CCCCOCn1c(=O)[nH]c(=O)c2cc(Br)ccc21`, the growth inhibition was -47%.

Take `Cc1ccc(S/C(=C\C(=O)O)c2ccccc2)cc1`: the growth inhibition is -3%.

Consider `O=[N+]([O-])/C=C/c1cc(Cl)c(/C=C/[N+](=O)[O-])cc1Cl`, for which the growth inhibition was 68%.

Consider `Cc1cc(S(=O)(=O)Nc2nnc3cnc4ccccc4n23)c(S)cc1Cl`, for which the growth inhibition is -1%.

As for `O=C(/C=C/c1cc(Cl)cc(Cl)c1O)c1cccc(O)c1`, the growth inhibition was 89% (active).

For the compound `NC1CCCCC1N.Nc1c(N=Nc2ccc(-c3ccc(N=Nc4cc(S(=O)(=O)[O-])c5ccccc5c4N)cc3)cc2)cc(S(=O)(=O)[O-])c2ccccc12.[OH3+].[OH3+].[Pt+4]`, the growth inhibition was 90% (active).

In the case of `COC(=O)CCC(NC(=S)N/N=C(\C)c1ccccn1)C(=O)OC` (stereo unspecified), the growth inhibition is 28%.

For the compound `NC(=O)C(=O)NNc1ccccc1`, the growth inhibition is 28%.

`COc1cc(C2SCC(=O)N2c2ccc(-c3ccc(-n4c(-c5ccccc5)nc5ccccc5c4=O)cc3)cc2)ccc1O` (stereo unspecified): the growth inhibition is 0%.

For the compound `COc1ccc(/C=C/c2sc3ccccc3[n+]2CCCCI)cc1OC`, the growth inhibition is -4%.

In the case of `Cc1c(C(C)C)cc(OCCO)cc1C(C)C`, the growth inhibition is -9%.

On to `Cc1cc(NCCCCCCCCNc2cc(C)nc3cc(N)ccc23)c2ccc(N)cc2n1`, for which the growth inhibition was 80% (active).

Consider `C=C(Cl)COC(=O)Nc1cccc(Cl)c1`, for which the growth inhibition was -11%.

In the case of `CC(=O)OC1CC2C(C)(C)C(=O)C=C[C@]2(C)C2CCC3(C)C(=CCC3[C@H](CO)C[C@H](O)C(=O)C(C)(C)O)[C@]12C` (stereo partly specified), the growth inhibition is 53%.

With `COc1ccc(/C=C/C(=O)c2ccccc2)cc1OC`, the growth inhibition is -24%.

With `COc1c(O)c(C=O)c(Br)c(C=O)c1O`, the growth inhibition is 8%.

On to `O=[N+]([O-])c1cc(Cl)cnc1Br`, for which the growth inhibition was 4%.

For `Cc1ccc2c(c1)C1(SC(C)C(=O)N1c1ccc(Cl)cc1)C(=O)N2` (stereo unspecified), the growth inhibition is 3%.

Consider `COc1cc(CSc2ccc(O)cc2)cc(O)c1O`, for which the growth inhibition is 1%.

With `Cc1ccc2c3ccc4c(c3n(C)c2c1)C(=O)C=CC4=O`, the growth inhibition is 22%.

With `O=C(Nc1ccc(Cl)cc1)Nc1nnc2nc(C(C(=O)c3cccc([N+](=O)[O-])c3Cl)c3nc4nnc(NC(=O)Nc5ccc(Cl)cc5)n4[nH]c3=O)c(=O)[nH]n12`, the growth inhibition was 0%.

As for `O=C(O)C1CC(c2ccccc2)=NN1c1ccccc1` (stereo unspecified), the growth inhibition was -41%.

`CCCCc1ccc(-n2c(C)c(COC(=O)NC)c(COC(=O)NC)c2C)cc1`: the growth inhibition was 19%.

For the compound `CCC(=O)c1cc(C(=O)C(=S)SC)cc(C(=O)C(=S)SC)c1`, the growth inhibition was 99% (active).

In the case of `CCn1c(O)c(C=Nc2ccccc2)s/c1=N/Nc1nc(-c2ccccc2)cs1`, the growth inhibition was 18%.

Turning to `Cc1ccccc1N=C(NO)c1ccccc1`, the growth inhibition was -4%.

In the case of `Cc1nc2ccccc2nc1NNc1ccccc1`, the growth inhibition was 3%.
